Test [1] can be described thus: inhibitors of TNFa-induced NFkB p65 translocation, primary screen, imaging, HUVEC, MLSMR starter and 10KST1 sets (AID 438;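 active = inhibition above 20% together with a positive visual image hit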;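 note: compound added about 3h40 before a 20 min TNFalpha stimulation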;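 for inhibition: signal is the nuclear over cytoplasmic p65 intensity ratio per well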). The conditions noted are these: HUVEC TNFa-induced p65 nuclear translocation; cell count: measured here: nuclei count (cytotoxicity indicator), at 2.08 µM; inhibition: at 2 µM, stronger effect = higher value, 0% TNFa-plus-vehicle, 100% no-TNFa wells.
Test [2] can be described thus: reduction of polyQ htt aggregates in cells – imaging, exon1htt(103Q)mCFP cells, high-content imaging, primary screen (AID 483;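 active = visual image review flags a hit and inhibition of aggregation exceeds 20%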;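 note: compound exposure lasted 3 days before fixation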;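 for nuclei count: percent of the per-plate median nuclei count of sample wells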). The conditions noted are these: exon1htt(103Q)mCFP cell line, aggregate imaging, at 2 µM; inhibition of aggregation: stronger effect = higher value; nuclei count: measured here: cell count, toxicity.
A short description of test [3]: endothelial E-selectin expression blockers – imaging, HUVEC, immunofluorescence, MLSMR starter and 10KST1 sets, primary screen (AID 487;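 active = visually confirmed hit in the image check and inhibition above 20%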;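 for inhibition: signal is fraction of cell area covered by stained E-selectin grains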;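 for nuclei count: 100% = median nuclei count of all wells on the same plate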). The conditions noted are these: HUVEC TNFalpha-induced E-selectin immunofluorescence imaging, at 2 µM; inhibition: stronger effect = higher value; nuclei count: measured here: cell number, toxicity.
The target in test [4] is Voltage-gated potassium channel subunit beta-2 (Rattus norvegicus) (UniProt P62483). As to the kind of experiment: inhibitors of rat Kvbeta2 reductase activity – biochemical, NADPH fluorescence, primary screen (AID 622;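 active = fluorescence slope higher than the sample average by over 3 SD, cut at about -0.22 in these data, passing the limit was not always enough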;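 note: slope of raw intensity against log time taken from 70 to 1610 s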). The conditions noted are these: recombinant KvBeta, 4-cyanobenzaldehyde reduction, at 10 µM, stronger effect = higher value.
Chain of Voltage-gated potassium channel subunit beta-2 (Rattus norvegicus) (P62483 whole entry, looked up): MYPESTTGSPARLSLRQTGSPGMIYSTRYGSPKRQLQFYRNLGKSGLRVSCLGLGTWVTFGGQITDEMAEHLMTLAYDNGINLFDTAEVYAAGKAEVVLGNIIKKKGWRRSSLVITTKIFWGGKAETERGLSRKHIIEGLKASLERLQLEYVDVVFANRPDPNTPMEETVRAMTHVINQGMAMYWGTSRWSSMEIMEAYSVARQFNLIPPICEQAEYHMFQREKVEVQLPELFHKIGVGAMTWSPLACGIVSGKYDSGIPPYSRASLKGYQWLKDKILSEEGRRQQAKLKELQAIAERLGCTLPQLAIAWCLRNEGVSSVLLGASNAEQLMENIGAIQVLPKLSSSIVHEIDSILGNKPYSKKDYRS
Test [5] shares this target. As to the kind of experiment: enhancers of rat Kvbeta2 NADPH turnover – biochemical, NADPH fluorescence, primary screen (AID 623;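 active = NADPH fluorescence slope more negative than the mean of all samples by about 3 SD, 99.7% confidence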;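 note: fluorescence intensity change per second fitted from 20 to 320 s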). The conditions noted are these: Recombinant KvBeta, NADPH fluorescence decrease slope, 10 min; at 10 µM; stronger effect = lower value.
The target of test [6] is Alpha-2C adrenergic receptor (Homo sapiens) (UniProt P18825). Put plainly: compounds altering alpha2C-coupled GIRK flux – cell-based, HEK293 alpha2C/GIRK1/2, thallium flux, primary screen (AID 624;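 active = fluorescence slope after compound addition differing from the mean of all screened samples at 99.7% confidence, in either direction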;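 note: slope of fluorescence ratio to pre-addition baseline per second over 15 to 24 s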). The conditions noted are these: thallium flux BTC fluorescence, at 10 µM, actives lie on both sides.
Chain of Alpha-2C adrenergic receptor (Homo sapiens) (P18825 whole entry, looked up): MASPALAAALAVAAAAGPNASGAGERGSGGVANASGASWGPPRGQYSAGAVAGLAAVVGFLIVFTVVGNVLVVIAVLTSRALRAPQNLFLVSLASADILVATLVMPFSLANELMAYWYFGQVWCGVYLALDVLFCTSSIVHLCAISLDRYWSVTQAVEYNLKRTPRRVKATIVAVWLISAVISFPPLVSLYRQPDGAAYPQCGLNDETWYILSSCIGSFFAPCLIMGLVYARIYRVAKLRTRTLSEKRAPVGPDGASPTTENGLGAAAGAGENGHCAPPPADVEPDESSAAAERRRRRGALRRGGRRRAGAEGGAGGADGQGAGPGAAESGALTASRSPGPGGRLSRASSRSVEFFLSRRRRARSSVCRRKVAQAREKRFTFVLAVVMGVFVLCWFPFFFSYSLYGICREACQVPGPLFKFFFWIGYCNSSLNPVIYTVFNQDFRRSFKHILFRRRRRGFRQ
Test [7] can be described thus: blockers of RIG-like receptor reporter activation – cell-based, Sendai virus stimulus, luciferase, 10K MLSCN set, TLR/RLR signaling modifier project, primary screen (AID 602276).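 Note: firefly luciferase from ISG56 promoter only with Renilla not read in this screen; 0% = Sendai virus plus DMSO and 100% = medium plus DMSO without virus.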 To be noted: HEK293 RL24 IRF3 luciferase reporter, at 10 µM, stronger effect = higher value. On the technique in general: Reporter assays use an easily measured gene product as a stand-in for the process of interest.

Test [8] is described as follows: TLR3 IRF3 reporter activation blockers – cell-based, poly I:C stimulus, luciferase, 10K MLSCN set, primary screen (AID 602277;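 active = inhibition of the reporter signal at or above 50%; inactive = inhibition below 50%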). To be noted: HEK293-TLR3 RL24 IRF3 luciferase reporter, at 10 µM, stronger effect = higher value.

Activity calls are given as the source filed them.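 Rule for the calls, unless noted: active = inhibition at or above 50% at 10 µM; inactive = inhibition below 50%.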

By inhibition is commonly meant the relative decrease from the control value, in per cent. `CCc1ccc(N2CC(C(=O)OCC(=O)NC3CCS(=O)(=O)C3)CC2=O)cc1` (stereo not drawn): the cell count in test [1] amounted to 260. Further, the inhibition is 21% (inactive) in test [1], 6.8% (inactive) in test [3], 0.238% (inactive) in test [7] and 7.99% (inactive) in test [8]. Besides, the inhibition of aggregation in test [2] was 12% (inactive). The values for the nuclei count in test [2] and in test [3] were 85.2% and 91.9%, respectively. In addition, in test [4], the fluorescence slope is -0.468 (inactive). Further, the NADPH fluorescence slope in test [5] was 7e-05 (inactive). The slope in test [6] was 0.00704 (inactive).
In the case of `COc1cc(OC)cc(-c2nc(N)n[nH]2)c1`, the cell count in test [1] was 455. Besides, the inhibition in test [1] was 3.7% (inactive); in test [3], -33% (inactive); in test [7], 10.7% (inactive); in test [8] it was 12% (inactive). Further, the inhibition of aggregation in test [2] was 0% (inactive). Also, the nuclei count in test [2] was found to be 105%; in test [3], 104%. Besides, the fluorescence slope in test [4] is -0.411 (inactive). Moreover, in test [5], the NADPH fluorescence slope was -5.5e-05 (inactive). The slope in test [6] is 0.00517 (inactive).
In the case of `C=CCOc1ccc(C2/C(=C(\O)c3c(C)[nH]c(C(=O)OC)c3C)C(=O)C(=O)N2CCN(C)C)cc1` (stereo not drawn), in test [1], the cell count was 462. The inhibition in test [1] is 0.5% (inactive); in test [3], -96.2% (inactive); in test [7], 13.2% (inactive); in test [8], 26.6% (inactive). Further, the inhibition of aggregation in test [2] is -6.9% (inactive). In addition, the nuclei count in test [2] came out at 99.7%; in test [3] it was 118%. In addition, the fluorescence slope in test [4] was -0.536 (inactive). Moreover, the NADPH fluorescence slope in test [5] was -1.1e-05 (inactive). Moreover, the slope in test [6] is 0.00355 (inactive).
Take `O=C(CSc1nnc(CNC(=O)c2c(F)cccc2Cl)o1)c1ccccc1`: in test [1], the cell count was found to be 672. Besides, the inhibition in test [1] is -19.6% (inactive); in test [3], -111% (inactive); in test [7], 3.28% (inactive); in test [8], 18.3% (inactive). Further, the inhibition of aggregation in test [2] is 40.1% (active). Further, the nuclei count in test [2] amounted to 100%; in test [3], 123%. Further, the fluorescence slope in test [4] is -0.406 (inactive). For the same compound, in test [5], the NADPH fluorescence slope is -5.2e-05 (inactive). Besides, the slope in test [6] was 0.00534 (inactive).
In the case of `CCOC(=O)Cn1c(CN(C)Cc2ccccc2)nc2c1c(=O)n(C)c(=O)n2C`, in test [1], the cell count stood at 241. The inhibition was 6.8% (inactive) in test [1], 26.4% (inactive) in test [3], 13.2% (inactive) in test [7] and 10.8% (inactive) in test [8]. Moreover, in test [2], the inhibition of aggregation is 6.2% (inactive). The figures for the nuclei count in test [2] and in test [3] were 92.6% and 94.7%, respectively. Also, the fluorescence slope in test [4] is -0.278 (inactive). The NADPH fluorescence slope in test [5] was -3.7e-05 (inactive). The slope in test [6] is 0.00521 (inactive).
Consider `COc1ccc(-c2noc(-c3ccccc3C(=O)NCc3ccco3)n2)cc1`, for which, in test [1], the cell count came to 331. Moreover, the inhibition in test [1] was 9.3% (inactive); in test [3] it was -64.4% (inactive); in test [7], -8.85% (inactive); in test [8], -39.1% (inactive). In test [2], the inhibition of aggregation was -16.3% (inactive). The figures for the nuclei count in test [2] and in test [3] were 77.4% and 99.2%, respectively. In addition, in test [4], the fluorescence slope was -0.592 (inactive). Also, the NADPH fluorescence slope in test [5] was -4.7e-05 (inactive). The slope in test [6] is 0.00789 (inactive).
For `Cc1ccc(Cn2ccc(NC(=O)c3cc(-c4cccs4)on3)n2)cc1`, the cell count in test [1] worked out at 407. For the same compound, the inhibition in test [1] was 0.9% (inactive); in test [3], -33.4% (inactive); in test [7] it was -3.96% (inactive); in test [8] it was -7.39% (inactive). The inhibition of aggregation in test [2] was -11.4% (inactive). The nuclei count was 96.9% in test [2] and 99.3% in test [3]. In test [4], the fluorescence slope is -0.493 (inactive). In test [5], the NADPH fluorescence slope was -1.8e-05 (inactive). Besides, the slope in test [6] is 0.00693 (inactive).
`CC(=O)NCCOc1cccc(OCCNC(C)=O)c1`: the cell count in test [1] was 369. The inhibition in test [1] is 2.8% (inactive); in test [3], -22.5% (inactive); in test [7], -7.84% (inactive); in test [8] it was -11.9% (inactive). Further, in test [2], the inhibition of aggregation was 6.8% (inactive). Moreover, the figures for the nuclei count in test [2] and in test [3] were 103% and 117%, respectively. Moreover, in test [4], the fluorescence slope was -0.432 (inactive). Moreover, the NADPH fluorescence slope in test [5] is 4e-05 (inactive). Moreover, in test [6], the slope was 0.00674 (inactive).
As to `CC(C)(C)C(=O)CNS(=O)(=O)c1ccc(S(=O)(=O)NC2CCCC2)cc1`, the cell count in test [1] was 479. Moreover, the inhibition in test [1] is 6% (inactive); in test [3], -35.9% (inactive); in test [7], 9.9% (inactive); in test [8] it was 22.1% (inactive). Besides, in test [2], the inhibition of aggregation was 2.6% (inactive). Moreover, the nuclei count in test [2] was found to be 113%; in test [3] it was 94.4%. Moreover, the fluorescence slope in test [4] is -0.47 (inactive). In test [5], the NADPH fluorescence slope is 2.8e-05 (inactive). For the same compound, in test [6], the slope is 0.00543 (inactive).
With `COc1ccc(N2CCN(Cc3nc4ccccc4c(=O)[nH]3)CC2)cc1`, the cell count in test [1] was determined as 683. The inhibition in test [1] is -4.7% (inactive); in test [3], -72.3% (inactive); in test [7], 10.6% (inactive); in test [8], -9.48% (inactive). Moreover, the inhibition of aggregation in test [2] was -13.4% (inactive). Also, the results for the nuclei count in test [2] and in test [3] were 119% and 112%, respectively. For the same compound, the fluorescence slope in test [4] is -0.607 (inactive). Moreover, in test [5], the NADPH fluorescence slope was -3.1e-07 (inactive). The slope in test [6] was 0.00376 (inactive).
`CC1(C)NC(=O)N(CN2C(=O)NC(C)(C)C2=O)C1=O`: the cell count in test [1] turned out to be 579. For the same compound, the inhibition in test [1] was -7.9% (inactive); in test [3], 28.8% (inactive); in test [7], 7.1% (inactive); in test [8], 9.34% (inactive). Also, the inhibition of aggregation in test [2] was -22.5% (inactive). Further, the values for the nuclei count in test [2] and in test [3] were 114% and 110%, respectively. For the same compound, the fluorescence slope in test [4] is -0.415 (inactive). Moreover, the NADPH fluorescence slope in test [5] was -3.4e-05 (inactive). For the same compound, in test [6], the slope was 0.00531 (inactive).
In the case of `COc1ccccc1C(=O)n1nc(-c2ccc(Cl)cc2)nc1N`, the cell count in test [1] was 330. Further, the inhibition in test [1] is -1.2% (inactive); in test [3], -17.2% (inactive); in test [7], 2.38% (inactive); in test [8], 9.48% (inactive). Moreover, the inhibition of aggregation in test [2] is -3.1% (inactive). In addition, the figures for the nuclei count in test [2] and in test [3] were 104% and 113%, respectively. For the same compound, the fluorescence slope in test [4] was -0.426 (inactive). Moreover, the NADPH fluorescence slope in test [5] is 1.8e-05 (inactive). In addition, in test [6], the slope is 0.00385 (inactive).
Turning to `CCCCS(=O)(=O)NC1=NCN(C2CCN(Cc3ccccc3)CC2)CN1`, the cell count in test [1] was found to be 378. Moreover, the inhibition in test [1] is -2.1% (inactive); in test [3], -23.1% (inactive); in test [7] it was 4.05% (inactive); in test [8], 18.7% (inactive). Also, in test [2], the inhibition of aggregation was 17.7% (inactive). Besides, the nuclei count in test [2] was 97.1%; in test [3], 113%. Also, the fluorescence slope in test [4] is -0.572 (inactive). In addition, the NADPH fluorescence slope in test [5] was -9.6e-05 (inactive). For the same compound, the slope in test [6] is 0.00667 (inactive).
